These results are taken from PubChem BioAssay AID1508625 (Wald Lab, School of Medicine, Case Western Reserve …, 2021).

This test can be described thus: small molecules boosting NK-mediated OVCAR3 lysis – imaging, primary NK cells, calcein-AM imaging, primary screen (AID 1508625).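 Further: compound given to NK cells 16 h before adding targets at 1.5 to 1 ratio.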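 On z-score: more negative robust z means stronger NK killing of tumor cells.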 Particulars: OVCAR3 lysis by primary NK cells, at 5 µM; z-score: measured here: robust Z-score, single-point normalisation.

Turning to `Cc1cc(Br)c(O)c(C=NCCNC(=O)c2nonc2N)c1`, the corrected activity, negative = more killing is 0.42% and the z-score was 0.173.
Taken in the same sequence, the figures for `O=C1OC(c2ccccc2Cl)=NC1=Cc1ccccc1F` were -3.5% and -1.49.
Take `OCCNCCCOc1cccc(Cl)c1Cl`: the corrected activity, negative = more killing is 2.34% and the z-score is 0.743.
The like results for `COc1ccccc1CNC(=O)C1CCN(S(=O)(=O)c2cccc3nonc23)CC1` were, in that order, -5.24% and -1.49.
For `CCN1CCN(C(=O)C2c3ccccc3C(=O)N(C)C2c2cccs2)CC1` (centres undefined), the corrected activity, negative = more killing was -7.01% and the z-score was -1.74.
As to `COc1cccc(N2CCN(C(=O)Nc3ccc(F)cc3)CC2)c1`, the corrected activity, negative = more killing was -2.57% and the z-score was -1.43.
Taken in the same sequence, the figures for `Cc1ccccc1C(=NS(=O)(=O)c1ccc(Br)cc1)Nc1ccccc1` were -3.32% and -1.18.
Taken in the same sequence, the figures for `CCOc1ccc(-c2cc(C(=O)NN=Cc3cccnc3)[nH]n2)cc1` were -4.91% and -2.15.
Taken in the same sequence, the figures for `CCOc1ccc(C(=O)N2CCc3cc(OC)c(OC)cc3C2)cc1` were -2.29% and -0.852.
In the case of `COc1ccc(C(N)=NOC(=O)c2cc(Cl)ccc2Cl)cc1`, the corrected activity, negative = more killing was -1.41% and the z-score was -0.786.
For the molecule `COc1cc(NC(=O)c2cc(Cl)cc(Cl)c2OC)ccc1NC(=O)c1ccccc1Cl`, the corrected activity, negative = more killing was -1.43% and the z-score was -0.797.
Consider `CCN(CC)c1ccc(C=NS(=O)(=O)c2ccc(C)cc2)cc1`, for which the corrected activity, negative = more killing was -5.15% and the z-score is -2.76.
The like results for `COc1cc(NC(=O)C(C)Oc2cccc(Cl)c2)cc(OC)c1` (centres undefined) were, in that order, -3.89% and -2.16.
The like results for `Cc1ccccc1-n1nnnc1C(c1ccccc1)N(C)Cc1ccc(Cl)c(Cl)c1` (centres undefined) were, in that order, -1.59% and -0.695.
The like results for `COc1ccc(C=Nc2ccc(C(N)=O)cc2)cc1` were, in that order, -2.24% and -0.885.
`Cc1ccc(S(=O)(=O)N2CCCCCC2)cc1C`: the corrected activity, negative = more killing is 1.77% and the z-score is 0.548.
The like results for `COc1cc(OC)c(CN2CCN3CCCC3C2C)cc1Br` (centres undefined) were, in that order, -2.76% and -1.21.
Taken in the same sequence, the figures for `CCOc1ccccc1C(=O)Nc1ccc(S(=O)(=O)N2CCCCC2C)cc1` (centres undefined) were -4.3% and -1.33.
With `CCN(CC)S(=O)(=O)c1ccc(C(=O)Nc2nc(-c3ccccc3)c(C(C)=O)s2)cc1`, the corrected activity, negative = more killing is -2.77% and the z-score is -0.984.
Taken in the same sequence, the figures for `Nc1cc(OC(=O)c2ccccc2Br)nn1S(=O)(=O)c1ccccc1` were -1.18% and -0.375.
As to `FC(F)(F)c1ccc(Oc2cccc(C(F)(F)F)c2)nc1`, the corrected activity, negative = more killing is -1.98% and the z-score was -1.1.
On to `O=C(Nc1ccc(Br)cc1)c1ccccc1I`, for which the corrected activity, negative = more killing was -1.25% and the z-score was -0.444.
Taken in the same sequence, the figures for `CCCCN(C)CCn1c(=S)[nH]c2cc3c(cc2c1=O)OCO3` were -6.47% and -1.71.
Consider `CCCNC(=O)C(=O)Nc1ccc(C(C)C)cc1`, for which the corrected activity, negative = more killing was -1.6% and the z-score was -0.603.
Taken in the same sequence, the figures for `Cc1ccc(C2C(C(=O)c3ccco3)=C(O)C(=O)N2c2nnc(C)s2)cc1` (centres undefined) were -5.27% and -2.29.
On to `COC(=O)c1ccc(COC(=O)c2cc(=O)[nH]c3ccccc23)cc1`, for which the corrected activity, negative = more killing was -1.5% and the z-score is -0.835.
As to `COc1ccc(Cl)cc1NC(=O)CSc1nc2c([nH]c3ccccc32)c(=O)n1C`, the corrected activity, negative = more killing is -2.37% and the z-score is -0.59.
The like results for `COc1cc(OC)c(C=C2C(=O)NC(=S)N(c3ccc(Cl)cc3)C2=O)cc1Br` were, in that order, -2.07% and -1.07.
Taken in the same sequence, the figures for `COc1cc(OC)c(C=Nc2ccc(OC(F)(F)F)cc2)cc1Br` were -1.81% and -0.768.
Taken in the same sequence, the figures for `O=C1NC(=S)N(c2ccc(Cl)cc2)C(=O)C1=Cc1cc(Br)ccc1O` were -3.58% and -1.85.
`COCCCNC(=O)c1cc(OC)c(OC)c(OC)c1`: the corrected activity, negative = more killing was -10.8% and the z-score was -2.27.
On to `Cc1ccc(-n2c(SCC(=O)Nc3cccc(F)c3)nc3c(c2=O)SCC3)cc1`, for which the corrected activity, negative = more killing was -3.47% and the z-score was -0.864.
Turning to `Cc1ccc(NC(=O)CSc2nc3c([nH]c4ccccc43)c(=O)n2-c2ccc(F)cc2)cc1`, the corrected activity, negative = more killing was -5.11% and the z-score is -1.27.
For `CCOc1ccc(-n2c(=O)c3c(C)c(C)sc3n(CC(=O)N3CC(C)CC(C)C3)c2=O)cc1` (centres undefined), the corrected activity, negative = more killing was -4.39% and the z-score was -1.25.
Turning to `COC(=O)c1cc(NC(=O)c2cc3nc(-c4ccc(Cl)cc4)cc(C(F)(F)F)n3n2)cc(C(=O)OC)c1`, the corrected activity, negative = more killing is -8% and the z-score is -2.54.
The like results for `CCCc1cc(=O)oc2cc3oc4c(c3cc12)CCCC4` were, in that order, -1.47% and -0.438.
The like results for `O=c1c2cc3c(cc2nc(SCc2cccc(F)c2)n1Cc1ccco1)OCO3` were, in that order, -3.76% and -0.995.
Taken in the same sequence, the figures for `O=C1OC(c2cccc(Cl)c2)=NC1=Cc1ccc(F)cc1` were -4.47% and -1.9.
`COc1ccccc1OCc1cccc([N+](=O)[O-])c1`: the corrected activity, negative = more killing is -5.65% and the z-score was -3.15.
The like results for `O=C(NN=Cc1ccc(O)cc1)c1cc(-c2ccc3ccccc3c2)n[nH]1` were, in that order, 0.541% and 0.236.
The like results for `CCCCOC(=O)c1ccc2c(c1)C(=O)N(c1cccc(Cl)c1)C2=O` were, in that order, -8.14% and -2.52.
On to `COC(=O)c1ccc(CSc2nc3c(cnn3-c3ccc(C)cc3)c(=O)[nH]2)o1`, for which the corrected activity, negative = more killing was -3.63% and the z-score is -0.89.
Turning to `CCOc1cc(C(=S)N2CCOCC2)ccc1OC(=O)Cc1ccccc1`, the corrected activity, negative = more killing was -7.5% and the z-score is -2.32.
For `CC(=O)Nc1ccc(N2C(=O)C3C4CC(C(Br)C4Br)C3C2=O)cc1` (centres undefined), the corrected activity, negative = more killing is -2.24% and the z-score is -0.796.
Taken in the same sequence, the figures for `COCCN(CCOC)C(=O)c1cc2c(=O)n3ccccc3nc2s1` were -1.77% and -0.502.
Taken in the same sequence, the figures for `CCC(C)NC(=O)c1ccc2c(=O)n(CCN(CC)CC)c(=S)[nH]c2c1` (centres undefined) were -4.1% and -1.09.
Regarding `N#Cc1cccn1Cc1ccccc1Cl`, the corrected activity, negative = more killing is -4.07% and the z-score was -1.1.
